A selection: hits, their analogues and other compounds. The true share with any hit is near 2.8%.
KDM5B inh – KDM5B demethylase inhibition; Q9UGL1; KDM5B demethylase, FDH-coupled NADH fluorescence (FDH is formaldehyde dehydrogenase); Potency, µM (series often up to 57.7 µM), actives largely listed as inhibitors; 220,000 compounds, 2.6% hits; AID 1347165; note: nearly all actives have a fitted effect of over 70% in size
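qHTS format, multiple compound concentrations. Buffer 50 mM HEPES pH 7.5/0.01% Tween-20; 200 nM KDM5BΔAP final; 10 min compound preincubation; substrate-mix levels 12.5 µM peptide, 25 µM α-KG, 0.25 mM NAD⁺; 30 min RT; ΔRFU.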
IP6K1 inhibitor – blocks human inositol hexakisphosphate kinase 1 | 140,000 compounds, 0.81% hits | Q92551 | activity change, % (series mostly up to about 58 µM) | IP6K1 kinase, ADP-Glo luminescence, 2 h; active compounds read low; in the data active = activity change below about -25%
Target sequence (Q92551 whole entry, looked up): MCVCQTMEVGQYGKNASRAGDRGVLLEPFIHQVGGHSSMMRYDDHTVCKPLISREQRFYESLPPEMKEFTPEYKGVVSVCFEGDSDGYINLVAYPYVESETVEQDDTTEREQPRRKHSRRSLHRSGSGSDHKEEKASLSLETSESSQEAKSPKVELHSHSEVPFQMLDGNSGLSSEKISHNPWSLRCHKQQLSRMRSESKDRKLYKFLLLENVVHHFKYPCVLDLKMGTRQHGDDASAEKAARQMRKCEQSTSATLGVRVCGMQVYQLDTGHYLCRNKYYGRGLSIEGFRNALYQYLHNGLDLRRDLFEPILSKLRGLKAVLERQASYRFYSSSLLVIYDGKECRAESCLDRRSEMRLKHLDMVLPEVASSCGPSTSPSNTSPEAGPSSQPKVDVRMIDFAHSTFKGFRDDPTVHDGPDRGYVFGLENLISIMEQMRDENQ
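ADP-Glo luminescence measures ADP made by human IP6K1 during a 2 h RT reaction with ATP/IP6 (mix at 1.3 mM/130 uM); top library doses 57.5 and 19.1 uM final.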
SNCA expr inhib – reduces expression of the alpha-synuclein gene; HEK-293 SNCA-luciferase knock-in, luminescence, 24 h; Potency, µM (series often up to 57.2 µM), most hits filed as inhibitors; 140,000 compounds, 0.17% hits; AID 1671194; note: nearly all actives have a fitted effect of over 45% in size
SNCA viab count – counter-screen for SNCA expression inhibitors: cell viability; 150,000 compounds, 0.12% hits; HEK-293-SNCA-luc viability, GF-AFC fluorescence, 24 h; Potency, µM (titrated, usually from 57.1 µM), usual class: cytotoxic; note: nearly all actives have a fitted effect of over 30% in size
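Cytotoxicity counterscreen: after 24 h compound treatment of genome-edited SNCA-luciferase HEK-293 cells, live-cell protease substrate GF-AFC read by fluorescence after 30 min; activity scaled between DMSO (0%) and medium-only (-100%), curves Hill-fitted.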
Large screens that a line does not name were inactive; ! = not active in a repeat. Unless noted, calls come from the whole dose curve; as a rule, active = well fitted curve in the direction sought with a large enough effect; inconclusive = small, poorly fitted or top-dose-only effect, or another doubt; inactive = no such curve, though single readings can be large; an effect the other way counts as inactive or inconclusive.

CN(C)CC(=O)N1CCC2(C1)CN(C)c1ccc(C(=O)NCc3ccccc3)cc12 (stereo unspecified)	KDM5B inh 35.5µM
O=C(N[C@H](Cc1ccccc1)C1CC(O)C1)c1cnn(Cc2ccccc2)c1 (stereo partly specified)	none
COCCN1CCCC[C@]2(C[C@H](CO)[C@H](c3ccccc3)N2C(=O)c2cccc(OC)c2)C1=O	none (no result: KDM5B inh, SNCA expr inhib, SNCA viab count)
COc1ccc(CC(=O)Nc2ccc3ncnc(N4CCCCC4)c3c2)c(Cl)c1	KDM5B inh 31.6µM
CCCCS(=O)(=O)N[C@@H]1CN(c2ncccn2)C[C@H]1CN(C)C	KDM5B inh 32µM
CCCN1CCN(C(=O)c2ccc3c(c2)n(Cc2ccc(F)cc2)c(=O)c2ccnn23)CC1	KDM5B inh 22.4µM
Cc1ccc2c(c1)C(c1ccccc1)N(C(=O)c1ccccc1F)CC(=O)N2 (stereo unspecified)	KDM5B inh inconclusive
Cc1[nH]c2ccccc2c1CCNCc1ccc(C=CC(=O)NO)cc1	SNCA viab count inconclusive (no result: KDM5B inh, IP6K1 inhibitor)
Cc1ccc2nc([C@H]3CCN(C4CCC4)C3)[nH]c2c1	KDM5B inh 28µM, SNCA expr inhib inconclusive
Cc1noc(C)c1-c1cnc2[nH]cc(CC(N)=O)c2c1	KDM5B inh 32µM
O=C(c1cccc2[nH]ccc12)N1CCC(N2C(=O)C3(CCCCC3)C2c2ccncc2)CC1 (stereo unspecified)	KDM5B inh 22µM, SNCA expr inhib inconclusive
Clc1cccc(Oc2ncnc3c2oc2ccccc23)c1	none (no result: IP6K1 inhibitor, SNCA expr inhib, SNCA viab count)
COc1ccc(Cc2nc3nccc(-c4ccc(F)cc4OC)n3n2)cc1	KDM5B inh 17.8µM
O=C(NCc1ccc(F)cc1)C1CCN(c2cnn(Cc3ccccc3)c(=O)c2)C1 (stereo unspecified)	none (no result: KDM5B inh)
O=C(c1nc(-c2cccc(C(F)(F)F)c2)c2cnccn12)N1CCOCC1	KDM5B inh 10µM
O=C(CSc1ncnc2nc[nH]c12)Nc1ccc(F)cc1F	none (no result: IP6K1 inhibitor, SNCA expr inhib, SNCA viab count)
CCc1noc(-c2cccn3c(CNC(=O)c4cccc(F)c4)nnc23)n1	KDM5B inh 22.4µM
CN(C)C[C@@H]1CN(c2ncccn2)C[C@H]1NC(=O)c1ccncc1	KDM5B inh 25.1µM
Cc1ccc(NC(=O)COc2ccc3c(C)c(C)c(=O)oc3c2C)cc1	none (no result: IP6K1 inhibitor, SNCA expr inhib, SNCA viab count)
CCS(=O)(=O)NCC1(COc2ccccc2)C[C@@H](O)[C@@H](O)C1 (stereo partly specified)	KDM5B inh inconclusive
COCc1nc(-c2ccc(OC3CN(C(=O)NC(C)C)C3)cc2)no1	none
O=C(NCc1ccnc2[nH]ccc12)c1ccccc1Cl	KDM5B inh 35.5µM
CCCc1noc(-c2ccn3c(CNC(=O)Cc4ccccc4Cl)nnc3c2)n1	KDM5B inh 14µM
NC(=O)c1ccccc1N=Cc1ccccc1O	none (no result: IP6K1 inhibitor, SNCA expr inhib, SNCA viab count)
Cc1cccc(-c2noc(-c3nnn4c3COC(c3ccc(F)cc3)C4)n2)c1 (stereo unspecified)	SNCA viab count inconclusive
Cc1ccc(-c2ccc(C=O)cc2)cc1Cl	KDM5B inh 50.1µM
O=C(c1ccccc1)N1CCC2(CC1)NCc1ccccc1NC2=O	KDM5B inh 89µM
O=C(c1cccc2nccnc12)N1CCOC(C(F)(F)F)C1 (stereo unspecified)	none
c1ccc(CN2CCNc3cc(-c4cccnc4)ncc3C2)cc1	KDM5B inh 31.6µM
CN(C)C[C@@H]1CN(S(C)(=O)=O)C[C@H]1NC(=O)c1ccncc1	none
Cc1nnc2ccc(N3CCCN(C(=O)c4ccc(Cl)nc4)CC3)nn12	none (no result: KDM5B inh, SNCA expr inhib, SNCA viab count)
O=C1CCN(C(=O)C2CCC2)CCCC(C(=O)N2CCN(c3ccccn3)CC2)CCN1 (stereo unspecified)	KDM5B inh 22µM
Cc1cc(NC(=O)c2cc3n(n2)CC(c2ccc(Cl)cc2)OC3)ccc1F (stereo unspecified)	KDM5B inh inconclusive
Cc1cccc(NC(=O)CN2C(=O)C(c3ccc(F)cc3)=NC23CCCCCC3)c1C	KDM5B inh inconclusive, SNCA expr inhib inconclusive, SNCA viab count inconclusive
CNC(=O)c1ccc(-c2nc(CN3CCN(C(=O)Nc4cccc(OC)c4)CC3)c(C)o2)cc1	none (no result: IP6K1 inhibitor, SNCA expr inhib, SNCA viab count)
O=C(Nc1ccc(N2CCOCC2)cc1)C1(CCO)CCN(Cc2ccccc2)C1 (stereo unspecified)	none
CN(C)CCNC(=O)c1nc2nc(-c3ccccc3)c(-c3ccccc3F)cc2n1C	none
COc1ncccc1-c1nccc2c(=O)cc(-c3cccnc3)oc12	KDM5B inh 35µM
CCc1noc(-c2nc(-c3ccc(OC)c(OC)c3)no2)n1	none
Cc1ccc(CS(=O)(=O)N[C@@H]2CN(c3ncccn3)C[C@H]2CN(C)C)cc1	KDM5B inh inconclusive
CCN(CC)C(=O)COc1ccc(-c2nnc(Nc3ccc(OC)cc3)c3ccccc23)cc1	none (no result: IP6K1 inhibitor, SNCA expr inhib, SNCA viab count)
CCC(CC)NC(=O)CCc1ccc(S(=O)(=O)N2CCCCC2)cc1	none (no result: IP6K1 inhibitor, SNCA expr inhib, SNCA viab count)
CC(C)c1ccc(-c2nc(C(N)=O)c3c(n2)n(-c2ccc4c(c2)OCO4)c(=O)n3C)cc1	none
COc1cc(-c2nc(-c3c(C)noc3C)cc3c2cc(C)n3CCN(C)C)ccn1	KDM5B inh 32µM
CN(Cc1nc2ccccc2o1)Cc1ccccc1Cl	none (no result: IP6K1 inhibitor, SNCA expr inhib, SNCA viab count)
COc1ccc(-c2ccnc3nc(CC(C)C)nn23)cc1OC	KDM5B inh 28.2µM
O=C(CSc1nc2ccncc2[nH]1)Nc1ccccc1C(F)(F)F	none
CCCN1CCN(C(=O)c2ccc(-c3ccc(N4CCCCC4)nc3)cc2)CC1	KDM5B inh 25µM
C/C=C(\C)C(=O)OC[C@H]1O[C@H](O[C@H]2O[C@H](CO)[C@@H](O)[C@H](O)[C@H]2O[C@@H]2O[C@H](CO)[C@@H](O)[C@H](O)[C@H]2O)[C@H](O[C@@H]2O[C@H](CO)[C@@H](O)[C@H](O)[C@H]2O)[C@@H](O)[C@@H]1O	none (no result: KDM5B inh, SNCA expr inhib)
O=C(Nc1nc2ccccc2s1)c1ccc2c(c1)OCCN(CCC(F)(F)F)C2	KDM5B inh 31.6µM
COCCN1C(=O)c2ccccc2C(C(=O)NCCc2c[nH]c3ccccc23)C12CCCC2 (stereo unspecified)	KDM5B inh 22.4µM
CCOc1ccc(C(=O)N2CCC3(CC2)CN(c2ncccn2)CC3CO)cc1 (stereo unspecified)	KDM5B inh 25.1µM
CC(=O)c1sc(Nc2ccc(C#N)cc2)nc1C	none (no result: IP6K1 inhibitor, SNCA expr inhib, SNCA viab count)
CCc1ccc(NCc2ccc(OC)c(Cn3ccnc3)c2)cc1	none (no result: IP6K1 inhibitor, SNCA expr inhib, SNCA viab count)
CC(C)C(=O)NC1(C(F)(F)F)N=C(c2ccccc2)N(CCc2ccccc2)C1=O (stereo unspecified)	none (no result: IP6K1 inhibitor, SNCA expr inhib, SNCA viab count)
CN1Cc2cccn2CC1CNC(=O)c1ccnn1C (stereo unspecified)	KDM5B inh 22µM, SNCA expr inhib inconclusive
CCc1ccc(CNc2ncncc2-c2nc(-c3ccccc3)no2)cc1	KDM5B inh 28µM
CCOc1ccc(NC(=O)CCn2nc(-c3ccccc3OC)c3c(C)cc(C)nc32)cc1	none (no result: IP6K1 inhibitor, SNCA expr inhib, SNCA viab count)

Bioassay records deposited in PubChem by National Center for Advancing Translational Sciences (NCATS).
